In PubChem BioAssay (NCI):
This is part of a sample that, as a whole, favours compounds with a hit. Of some 83,000 tested, about 20% had one in any assay.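 Percent growth is the endpoint: 0 to 100 indicates growth inhibition (40 means 60% inhibition), 0 means no net growth, and negative values indicate cell death.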 Calls of active or inactive are those of the source. The calls were made as follows: active = growth percent below 10; inactive = the rest.

How the values were obtained:
Assay in all cases: NCI-60 one-dose screen, 48 h (100 = growth as untreated, 0 = no growth, -100 = all killed)
Details in all cases: 10 µM unless noted
T-47D breast = system: T-47D breast
BT-549 breast = system: BT-549 breast
MDA-MB-435 melanoma = system: MDA-MB-435 melanoma
SW-620 colon = system: SW-620 colon
MCF7 breast = system: MCF7 breast
HCT-116 colon = system: HCT-116 colon
HCC-2998 colon = system: HCC-2998 colon
KM12 colon = system: KM12 colon

Measured: growth

COc1ncc(-c2ccc3nc(N)n(-c4ccccc4C(F)(F)F)c(=O)c3c2)cc1S(=O)(=O)Nc1ccc(F)cc1F
inactive: T-47D breast 30.3% | BT-549 breast 49.1% | MDA-MB-435 melanoma 31.2% | SW-620 colon 34.2% | MCF7 breast 43.7% | HCT-116 colon 32.5% | HCC-2998 colon 39.7% | KM12 colon 21.1%

Cc1cc(N2CCCCCC2)nc(N2CCN(CC(=O)Nc3ccc4c(ccn4Cc4ccccc4)c3)CC2)n1
inactive: T-47D breast 20.2% | BT-549 breast 59% | MDA-MB-435 melanoma 67.7% | SW-620 colon 63.2% | MCF7 breast 24.1% | HCT-116 colon 32% | HCC-2998 colon 91.7% | KM12 colon 35%

COc1cc(OC)c(/C=C/C(=O)c2c(N)cc(OC)cc2OC)c(OC)c1
inactive: T-47D breast 49.9% | BT-549 breast 19.3% | SW-620 colon 15% | MCF7 breast 25% | HCT-116 colon 14.8% | HCC-2998 colon 29.4% | KM12 colon 11.5%
active: MDA-MB-435 melanoma -27.3%

N=C(N)c1ccc(-c2ccc(-c3ccc(-c4cccs4)s3)s2)cc1F
inactive: T-47D breast 87.7% | BT-549 breast 99.3% | MDA-MB-435 melanoma 94.1% | SW-620 colon 91.5% | MCF7 breast 64.9% | HCT-116 colon 83.6% | HCC-2998 colon 69% | KM12 colon 100%

CCCCCCCCCCCCCCCCCCNC(=S)N/N=C/c1ccc(OC)c(OC)c1
inactive: T-47D breast 95.8% | BT-549 breast 79.9% | MDA-MB-435 melanoma 97.4% | SW-620 colon 99.2% | MCF7 breast 96.8% | HCT-116 colon 96.9% | HCC-2998 colon 101% | KM12 colon 97.1%

O=C(Nc1ccc(CN2CCOCC2)c(C(F)(F)F)c1)c1nc2ccc3[nH]ncc3c2c2c1CCCC2
inactive: T-47D breast 62.6% | BT-549 breast 136% | MDA-MB-435 melanoma 96.6% | SW-620 colon 99.4% | MCF7 breast 83.1% | HCT-116 colon 79.4% | HCC-2998 colon 116% | KM12 colon 83.9%

CCOC(=O)c1nc2c3ccccc3ccn2c1C(=O)OC
inactive: T-47D breast 76.4% | BT-549 breast 97% | MDA-MB-435 melanoma 96.5% | SW-620 colon 100% | MCF7 breast 97.6% | HCT-116 colon 97.5% | HCC-2998 colon 91.1% | KM12 colon 107%

CCN(CC)CC(C)Nc1ccc(C)c2sc3ccccc3c(=O)c12 (centres undefined)
inactive: T-47D breast 53.6% | BT-549 breast 82.3% | MDA-MB-435 melanoma 59.1% | SW-620 colon 55.8% | MCF7 breast 32.6% | HCT-116 colon 34.6% | HCC-2998 colon 45.9% | KM12 colon 55%

Cc1cnc(N)nc1OCC(C)(C)CNC(=O)c1cccc(-c2ccc(S(=O)(=O)Nc3ccc4c(c3)N(C(=O)C3CC3)CCC4)cc2)c1
inactive: T-47D breast 20% | BT-549 breast 78% | MDA-MB-435 melanoma 50.4% | SW-620 colon 73.9% | MCF7 breast 43.6% | HCT-116 colon 61.3% | HCC-2998 colon 72.6% | KM12 colon 61.8%

Cc1ccc(-c2cn(C/C=C3\C=CN(S(=O)(=O)c4ccccc4)CC3)nn2)cc1
inactive: T-47D breast 78.3% | BT-549 breast 96.1% | MDA-MB-435 melanoma 101% | SW-620 colon 102% | MCF7 breast 90.3% | HCT-116 colon 98% | HCC-2998 colon 109% | KM12 colon 101%

C#C[C@]1(O)CC[C@H]2[C@@H]3CC=C4c5nc(Nc6ncccn6)sc5CC[C@]4(C)[C@H]3CC[C@@]21C
inactive: T-47D breast 40% | BT-549 breast 19.5% | MDA-MB-435 melanoma 50.5% | SW-620 colon 60.4% | MCF7 breast 59.7% | HCT-116 colon 22.3% | HCC-2998 colon 88.3% | KM12 colon 48.5%

COc1ccc(C2=C(c3cn(C)c4ccccc34)C(=O)OC2)cc1OC
inactive: T-47D breast 23.8% | BT-549 breast 45.9% | SW-620 colon 19.7% | MCF7 breast 18.8% | HCT-116 colon 29.3% | HCC-2998 colon 65.9% | KM12 colon 26.4%
active: MDA-MB-435 melanoma -8.21%

CCOC(=O)c1cc(C#N)n2ncc3ccccc3c12
inactive: T-47D breast 92.2% | BT-549 breast 91.5% | MDA-MB-435 melanoma 103% | SW-620 colon 98% | MCF7 breast 87.2% | HCT-116 colon 90.8% | HCC-2998 colon 104% | KM12 colon 102%

C=C(CN=[N+]=[N-])[C@@H]1CC[C@]2(C)[C@H](CC[C@@H]3[C@H]4[C@H]5OC(=O)[C@@]4(CCC5(C)C)CC[C@]32C)[C@@]1(C)CCC#N
inactive: T-47D breast 55.6% [100 µM] | BT-549 breast 78.7% [100 µM] | MDA-MB-435 melanoma 76.3% [100 µM] | SW-620 colon 87.3% [100 µM] | MCF7 breast 64.5% [100 µM] | HCT-116 colon 47.3% [100 µM] | HCC-2998 colon 89.3% [100 µM] | KM12 colon 81.7% [100 µM]

CCCSc1nc(N)nc2nc[nH]c12
inactive: T-47D breast 97.6% | BT-549 breast 156% | MDA-MB-435 melanoma 117% | SW-620 colon 113% | MCF7 breast 104% | HCT-116 colon 95.3% | HCC-2998 colon 115% | KM12 colon 114%

COc1cc(C(=O)/C=C/c2c(-c3ccc(F)cc3)nc3sccn23)cc(OC)c1OC
active: MDA-MB-435 melanoma -72.7% | MCF7 breast -8.44% | KM12 colon -12.1%
inactive: T-47D breast 19.8% | BT-549 breast 19.2% | SW-620 colon 13.7% | HCT-116 colon 23.3% | HCC-2998 colon 73.1%

CN(C)c1ccc(-c2ccc(-c3ccc(C(=N)N)cc3)s2)cc1
inactive: BT-549 breast 96.2%
active: T-47D breast -50.8% | MDA-MB-435 melanoma -77.6% | SW-620 colon -54.9% | MCF7 breast -55.3% | HCT-116 colon -45.3% | HCC-2998 colon -74.2% | KM12 colon -73%

C=C(C)[C@@H]1CC[C@]2(c3ncc(C)o3)CC[C@]3(C)[C@H](CC[C@@H]4[C@@](C)(CCC#N)[C@H](C(=C)C)CC[C@]43C)[C@@H]12
active: T-47D breast -73.4% [100 µM] | BT-549 breast -76% [100 µM] | MDA-MB-435 melanoma -84.6% [100 µM] | SW-620 colon -70% [100 µM] | MCF7 breast -73.3% [100 µM] | HCT-116 colon -81.8% [100 µM] | HCC-2998 colon -80.9% [100 µM] | KM12 colon -75.1% [100 µM]

COc1cc(C)cc2oc3oc(=N)c(C(=O)c4ccccc4)cc3c(=O)c12
inactive: T-47D breast 103% | BT-549 breast 97.3% | MDA-MB-435 melanoma 102% | SW-620 colon 104% | MCF7 breast 96.2% | HCT-116 colon 93.9% | HCC-2998 colon 108% | KM12 colon 104%

c1ccc(-c2nc(N3CCCNCC3)c3nc(-c4ccccc4)oc3n2)cc1
inactive: T-47D breast 46.9% | BT-549 breast 95.3%
active: MDA-MB-435 melanoma -85.7% | SW-620 colon -77.1% | MCF7 breast -66.7% | HCT-116 colon -74.8% | HCC-2998 colon -88.7% | KM12 colon -74.7%

O=c1[nH]c(CN2CCN(c3cccc(Cl)c3)CC2)nc2cc(Cl)ccc12
inactive: T-47D breast 75.9% | BT-549 breast 110% | MDA-MB-435 melanoma 103% | SW-620 colon 99.2% | MCF7 breast 86.2% | HCT-116 colon 92.4% | HCC-2998 colon 96.2% | KM12 colon 99%

FC(F)(F)c1ccc2c(c1)Sc1ccccc1N2
inactive: T-47D breast 77.7% | BT-549 breast 93.3% | MDA-MB-435 melanoma 97.1% | SW-620 colon 100% | MCF7 breast 95.4% | HCT-116 colon 100% | HCC-2998 colon 102% | KM12 colon 95%

CCN1CCN(CC(=O)Nc2nc3ccc(NCc4ccc(Cl)cc4)cc3s2)CC1
active: MDA-MB-435 melanoma -10.6%
inactive: T-47D breast 50.6% | BT-549 breast 76.4% | SW-620 colon 22% | MCF7 breast 33.6% | HCT-116 colon 12.6% | HCC-2998 colon 82.1% | KM12 colon 59.9%

Cc1nc(Cl)cc(N(c2cc(Cl)nc(C)n2)c2ncc(C(=O)Nc3c(C)cccc3Cl)s2)n1
inactive: T-47D breast 23.5% | BT-549 breast 93.3% | MDA-MB-435 melanoma 71.8% | SW-620 colon 96.6% | MCF7 breast 53.3% | HCT-116 colon 19.1% | HCC-2998 colon 80.7% | KM12 colon 79.7%

CC1(C)CC[C@]2(C(N)=O)CC[C@]3(C)C(=CC[C@@H]4[C@@]5(C)C/C(=C/c6cccnc6)C(=O)C(C)(C)[C@@H]5CC[C@]43C)[C@@H]2C1
active: T-47D breast 2.41% [100 µM] | BT-549 breast -47.9% [100 µM] | MDA-MB-435 melanoma -34.6% [100 µM] | SW-620 colon -32.4% [100 µM] | MCF7 breast -9.32% [100 µM] | HCT-116 colon -48.2% [100 µM] | HCC-2998 colon -73.4% [100 µM] | KM12 colon -37.2% [100 µM]

CCOC(=O)c1nn(C2CCCCO2)c2ccc(NC(=O)Cn3nnc4ccccc43)cc12 (centres undefined)
inactive: T-47D breast 85.5% | BT-549 breast 96% | MDA-MB-435 melanoma 110% | SW-620 colon 105% | MCF7 breast 99.5% | HCT-116 colon 88.6% | HCC-2998 colon 111% | KM12 colon 104%

O=C1CC(c2ccc3c(c2)OCO3)Nc2ccccc21 (centres undefined)
inactive: T-47D breast 27.5% | BT-549 breast 42.2% | SW-620 colon 19.2% | MCF7 breast 15.9% | HCT-116 colon 17% | HCC-2998 colon 35.3% | KM12 colon 17.1%
active: MDA-MB-435 melanoma -22.6%

C=C(C)[C@@H]1CC[C@]2(C(=O)NCCNCCNCCN)CC[C@]3(C)[C@H](CC[C@@H]4[C@@]5(C)CCC(=O)C(C)(C)[C@@H]5CC[C@]43C)[C@@H]12
active: T-47D breast -4.36% [100 µM] | MDA-MB-435 melanoma -49.9% [100 µM] | SW-620 colon -76.7% [100 µM] | MCF7 breast -58% [100 µM] | HCT-116 colon -80.7% [100 µM] | HCC-2998 colon -90% [100 µM] | KM12 colon -81.9% [100 µM]
inactive: BT-549 breast 58.3% [100 µM]
